Reference: the supplement of paper PMC10600219
Where “and” joins values, the source holds several entries; their conditions need not be identical. Equal values may be shown once. Where a name gives a salt, the structure may show the parent alone. Whole data set: some 2,800 compounds, median “cell viability relative to vehicle” near 1.1, cut for the lowest 2% near 0.19. The sample holds the lowest values, similar compounds and a random draw of the others, so the mix is not that of the screen.

Each compound was assayed on NCI-H2228 parental (assay: cell viability relative to vehicle (fraction of vehicle); NCI-H2228 is an ALK-positive lung cancer line and DTP means drug-tolerant persister; higher = less growth inhibition). Conditions: 100 nM; treatment time 6 days.
Outline: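 Each value is viability relative to vehicle-treated cells, measured as ATP with the CellTiter-Glo 3D Cell Viability Assay. Parental NCI-H2228 cells and drug-tolerant persisters (1000 nM targeted drug, 13 days) in 384-well plates received the 3114-agent TargetMol anti-cancer compound library at 100 nM, or DMSO, and were read 6 days later.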
In the case of `CN1CCc2c(c3ccccc3n2Cc2ccc(C(=O)NO)cc2)C1` [Tubastatin A HCl], the cell viability is reported as 1.02. `Cn1cc(CNCC2CCN(c3ncc(C(=O)NO)cn3)CC2)c2ccccc21` [Quisinostat] showed a cell viability of 0.159. For `Cn1cc(C[C@@H](N)C(=O)O)c2ccccc21` [Indoximod], the cell viability was 1.11. Work on `CCCN1CCN(c2ccc(C(=O)NC3(C(=O)NCC#N)CCCCC3)cc2)CC1` [Balicatib] yielded a cell viability of 1.07. `CC(C)=CCC[C@](C)(O)[C@H]1CC[C@]2(C)[C@@H]1[C@H](O)C[C@@H]1[C@@]3(C)CC[C@H](O)C(C)(C)[C@@H]3[C@@H](O[C@@H]3O[C@H](CO)[C@@H](O)[C@H](O)[C@H]3O[C@@H]3O[C@@H](C)[C@H](O)[C@@H](O)[C@H]3O)C[C@]12C` [Ginsenoside Rg2] showed a cell viability of 1.15. `CCCCCCCCOC(=O)c1cc(O)c(O)c(O)c1` [Octyl gallate] showed a cell viability of 1.03. `CC[C@@](C)(Nc1ccnc(-c2c[nH]c3ncccc23)n1)C(=O)NCC(F)(F)F` [Decernotinib] was tested, and the cell viability was 1.12. For `COc1cc2ncnc(Nc3cccc(Cl)c3)c2cc1OC`, the cell viability was 0.877. With `O=C(Nc1cccc(Cl)c1)Nc1ncc(CCNc2ncnc3ccsc23)s1` [SNS-314 Mesylate] the cell viability was 0.126. Work on `COc1cc(/C=C/C(=O)OC[C@H]2O[C@H](O[C@]3(CO)O[C@H](CO)[C@@H](O)[C@@H]3OC(=O)/C=C/c3cc(OC)c(O)c(OC)c3)[C@H](O)[C@@H](O)[C@@H]2O)cc(OC)c1O` [3,6'-Disinapoyl sucrose] yielded a cell viability of 0.963. With `Fc1ccc(-n2cc(CCCCN3CCC4(CC3)OCc3ccccc34)c3ccccc32)cc1` [Siramesine hydrochloride] the cell viability was 1.13. With `COc1ccc(-c2cc3c(C)nc(N)nc3n([C@H]3CC[C@H](OCCO)CC3)c2=O)cn1` the cell viability was 0.485. Work on `COc1cccc(-c2cc(F)ccc2[C@H]2Cc3nc(N)nc(C)c3C(=O)N2)n1` yielded a cell viability of 0.171. Compound `Oc1ccc(-c2cc(=S)ss2)cc1` [Desmethylanethol trithione] has a cell viability of 1.03. With `Cc1cc(C#N)c(N)s1` [2-Amino-5-methyl-3-thiophenecarbonitrile] the cell viability was 0.811. `COCCNc1cc(NC(=O)N2CCCc3cc(CN4CCN(C)CC4=O)c(C=O)nc32)ncc1C#N` [Roblitinib] gave a cell viability of 1.13. `COc1ccc2[nH]c(C(=O)c3ccccc3)cc2c1` gave a cell viability of 0.197. Compound `O=C(CCCCCCNC(=O)c1cnc(N(c2ccccc2)c2ccccc2Cl)nc1)NO` [Citarinostat] has a cell viability of 1.03. With `CC(C)c1cc(-c2n[nH]c(=O)n2-c2ccc3c(ccn3C)c2)c(O)cc1O` [Ganetespib] the cell viability was 0.118. `CCc1c2c(nc3ccc(OC(=O)N4CCC(N5CCCCC5)CC4)cc13)-c1cc3c(c(=O)n1C2)COC(=O)[C@]3(O)CC` [Irinotecan hydrochloride trihydrate] gave a cell viability of 1.11. `CCc1c2c(nc3ccc(OC(=O)N4CCC(N5CCCCC5)CC4)cc13)-c1cc3c(c(=O)n1C2)COC(=O)[C@]3(O)CC` [Irinotecan] gave a cell viability of 0.939. In the case of `CC[C@@]1(O)C(=O)OCc2c1cc1n(c2=O)Cc2cc3cc(O)ccc3nc2-1` [Hydroxy Camptothecine], the cell viability is reported as 0.0691. `CC[C@@]1(O)C(=O)OCc2c1cc1n(c2=O)Cc2cc3c(CN(C)C)c(O)ccc3nc2-1` [Topotecan hydrochloride] gave a cell viability of 0.0837. `CCc1c2c(nc3ccc(O)cc13)-c1cc3c(c(=O)n1C2)COC(=O)[C@]3(O)CC` showed a cell viability of 0.0693. Compound `CC[C@@]1(O)C(=O)OCc2c1cc1n(c2=O)Cc2cc3cc(O)ccc3nc2-1` [10-Hydroxycamptothecin] has a cell viability of 0.0838. For `CC(C)C(C(=O)O)N1C(=O)C(=Cc2ccc(Br)cc2)SC1=S` (stereo unspecified), the cell viability was 1.04. `COc1ccc(-c2oc3cc(O)cc(O)c3c(=O)c2O)cc1` [kaempferide] gave a cell viability of 1.13. In the case of `OC[C@H]1O[C@@H](Oc2cc(O)cc(/C=C/c3ccc(O[C@@H]4O[C@H](CO)[C@@H](O)[C@H](O)[C@H]4O)cc3O)c2)[C@H](O)[C@@H](O)[C@@H]1O` [Mulberroside A], the cell viability is reported as 1.07. With `N[C@@H](CO)C(=O)O` [serine] the cell viability was 1.06. `COc1ccc(C(=C2C(=O)Nc3ccccc32)c2ccc(OC)cc2)cc1` was tested, and the cell viability was 1.05. `C/C(=N\NC(=S)N1CCC1)c1ccccn1` showed a cell viability of 0.136. `CN(C)C(=S)NN=C(c1ccccn1)c1ccccn1` showed a cell viability of 0.212. Work on `S=C(N/N=C1/CCCc2cccnc21)N1CCN(c2ccccn2)CC1` yielded a cell viability of 1.09. In the case of `COc1cc(OC)cc(C(=O)Nc2ccc(Cl)c(-c3nc4ccc(N(C)C)cc4[nH]3)c2)c1` [HhAntag], the cell viability is reported as 1.03. `NC(=O)c1ccc(OCCCN2CC3CCCC3C2)cc1` (stereo unspecified) gave a cell viability of 1.17. With `COc1c(Nc2ncc(Cl)c(N[C@H]3[C@@H](C(N)=O)[C@@H]4C=C[C@H]3C4)n2)ccc2c1CC[C@@H](N1CCOCC1)CC2` the cell viability was 0.799. In the case of `Cc1[nH]c2ccccc2c1CCNCc1ccc(/C=C/C(=O)NO)cc1` [Panobinostat], the cell viability is reported as 0.094. `CN(C)Cc1ccc(S(=O)(=O)n2ccc(/C=C/C(=O)NO)c2)cc1` [Resminostat hydrochloride] gave a cell viability of 1.02. Work on `Cc1[nH]c2ccccc2c1CCNC(=O)c1cccs1` yielded a cell viability of 1.06. Compound `CC(C)c1cc2c(c(O)c1O)[C@@]13CCCC(C)(C)[C@@H]1C[C@@H]2OC3=O` [Carnosol] has a cell viability of 1.04. `O=C1C=C2C=C[C@@H](O)[C@H](O)[C@H]2O1` [griffonilide] was tested, and the cell viability was 1.11. In the case of `N=C(NCCCCCCNC(=N)NC(=N)Nc1ccc(Cl)cc1)NC(=N)Nc1ccc(Cl)cc1` [Chlorhexidine], the cell viability is reported as 1.08. With `N#CN=C(NCCCCCCOc1ccc(Cl)cc1)Nc1ccncc1` the cell viability was 0.0557. `N=C(NCCCCCCNC(=N)NC(=N)Nc1ccc(Cl)cc1)NC(=N)Nc1ccc(Cl)cc1` [Chlorhexidine hydrochloride] gave a cell viability of 0.965. Compound `CN1CCN(C(=O)C2C(C(=O)O)[C@H]3CC[C@@H]2O3)CC1` (stereo partly specified) has a cell viability of 0.955. For `O=C1CSc2ccccc2N1Cc1cccc(C(F)(F)F)c1`, the cell viability was 1.04. `OC[C@@H](O)[C@@H](O)[C@@H](O)[C@@H](O)CO` [Allitol] gave a cell viability of 1.13. `Cn1cc(-c2nc(N[C@@H]3CCCC[C@@H]3N)c(F)c3c2C(=O)NC3)cn1` [TAK-659 hydrochloride] showed a cell viability of 1.01. Compound `Nc1nc(F)nc2c1ncn2[C@@H]1O[C@H](CO)[C@@H](O)[C@@H]1O` [Fludarabine] has a cell viability of 1.12. `Nc1nc(Cl)nc2c1ncn2[C@H]1C[C@H](O)[C@@H](CO)O1` [Cladribine] showed a cell viability of 0.201. `Nc1nc(Cl)nc2c1ncn2[C@@H]1O[C@H](CO)[C@@H](O)[C@@H]1F` [Clofarabine] showed a cell viability of 0.151. For `NS(=O)(=O)Oc1ccc2c3c(c(=O)oc2c1)CCCCC3` [Irosustat], the cell viability was 1.04. With `O=C(O)c1ccc(S(=O)(=O)NC2CCCCC2)cc1` the cell viability was 0.986 and 1.12. Work on `C[C@@H](Oc1cc(-n2cnc3ccc(CN4CCN(C)CC4)cc32)sc1C(N)=O)c1ccccc1C(F)(F)F` yielded a cell viability of 0.156. `CC(C)c1cc(C(=O)N2Cc3ccc(CN4CCN(C)CC4)cc3C2)c(O)cc1O` [Onalespib] was tested, and the cell viability was 0.29. `COc1ccc(CC(C)(C)NC[C@H](O)c2cc(O)cc3c2OCC(=O)N3)cc1` [Olodaterol] was tested, and the cell viability was 0.923. In the case of `Cc1ccc(/C=C2\CNC/C(=C\c3ccc(C)cc3)C2=O)cc1`, the cell viability is reported as 1.06. For `c1ccc(CNc2ccccc2)cc1` [N-Phenylbenzylamine], the cell viability was 1.16. `Cc1cc(O)c(-c2ccc(C(C)CN)cc2)c2c1[nH]c(=O)c1sccc12` (stereo unspecified) was tested, and the cell viability was 0.116. `COC(=O)c1ccc(O)c(OC)c1` [Methyl Vanillate] showed a cell viability of 1.18. `CCC(=O)N1CCN(c2ccc(-n3c(=O)ccc4cnc5ccc(-c6cnc7ccccc7c6)cc5c43)cc2C(F)(F)F)CC1` [Torin 1] showed a cell viability of 0.306. With `Cn1c(=O)n(-c2ccc(C(C)(C)C#N)cc2)c2c3cc(-c4cnc5ccccc5c4)ccc3ncc21` [Dactolisib] the cell viability was 0.258. For `COc1ccc(-c2ccc3ncc4c(c3c2)n(-c2ccc(N3CCNCC3)c(C(F)(F)F)c2)c(=O)n4C)cn1`, the cell viability was 0.172. In the case of `NC(=O)c1ccc2nc(-c3ccc(Oc4ccc(Cl)cc4)cc3)[nH]c2c1`, the cell viability is reported as 0.996. For `Nc1ccc(Cl)cc1C(=O)O` [2-Amino-5-chlorobenzoic acid], the cell viability was 1.16. In the case of `Cc1nc(Nc2ncc(C(=O)Nc3c(C)cccc3Cl)s2)cc(N2CCN(CCO)CC2)n1` [Dasatinib], the cell viability is reported as 0.872. Work on `Cc1nc(Nc2ncc(C(=O)Nc3c(C)cccc3Cl)s2)cc(N2CCN(CCO)CC2)n1` [Dasatinib monohydrate] yielded a cell viability of 0.77. With `Cc1cc(Nc2cc(N3CCN(C)CC3)nc(/C=C/c3ccccc3)n2)n[nH]1` the cell viability was 0.803. `Cc1cc(Nc2cc(N3CCN(C)CC3)nc(Sc3ccc(NC(=O)C4CC4)cc3)n2)n[nH]1` [Tozasertib] showed a cell viability of 0.158. In the case of `O=C(O)c1ccc(CN2C[C@@H]3C[C@H]2CN3Cc2ccc(Oc3ccc(-c4ncco4)cc3)cc2)cc1` [Acebilustat], the cell viability is reported as 1.05. Work on `CN1C(=O)C(C)(C)Oc2c(-c3cn(C)c(=O)c4[nH]ccc34)cc(S(C)(=O)=O)cc21` yielded a cell viability of 0.935. In the case of `C(=N\NC1=NCCN1)/c1c2ccccc2c(/C=N/NC2=NCCN2)c2ccccc12` [Bisantrene], the cell viability is reported as 1.01. `CC(C)=CCc1cc(-c2coc3cc(O)ccc3c2=O)ccc1O` [Neobavaisoflavone] was tested, and the cell viability was 1.17. With `CC(=O)NCCC(=O)O` the cell viability was 0.856. With `COc1cc(/C=C2/SC(=S)NC2=O)ccc1OCC(=O)O` the cell viability was 1.1. `COc1cc(C(=O)N2CCC(N3CCN(C)CC3)CC2)ccc1Nc1ncc2c(n1)N(C)c1ccccc1C(=O)N2C` was tested, and the cell viability was 1.11. `CC[C@@H]1C(=O)N(C)c2cnc(Nc3ccc(C(=O)N[C@H]4CC[C@H](N5CCN(CC6CC6)CC5)CC4)cc3OC)nc2N1C(C)C` [Volasertib] was tested, and the cell viability was 0.192. In the case of `CCOc1cc(C(=O)N2CCC(N3CCN(C)CC3)CC2)ccc1Nc1ncc2c(n1)N(C1CCCC1)c1ccccc1C(=O)N2C`, the cell viability is reported as 1.23. `CC[C@@H]1C(=O)N(C)c2cnc(Nc3ccc(C(=O)NC4CCN(C)CC4)cc3OC)nc2N1C1CCCC1` showed a cell viability of 0.167. For `CCOc1cc(N2CCC(O)CC2)ccc1Nc1ncc2c(n1)N(C1CCCC1)CCC(=O)N2C`, the cell viability was 1.15. `COc1cc(C(=O)NC2CCN(C)CC2)ccc1Nc1ncc2c(n1)N(C1CCCC1)CC(F)(F)C(=O)N2C` gave a cell viability of 0.171.
